Laboratory results from PubChem BioAssay AID463215 (Sanford-Burnham Center for Chemical Genomics, 2010).
Out of some 4,600 compounds screened, about 2,900 (63%) were called active.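 The calls were made as follows: active = inhibition of yeast growth at or above a set limit in either of two replicates at 10 µM; inactive = the rest.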 The set was probably picked from earlier hits. Not all results are given here.

Assay: growth inhibitors of wild-type TIM10 yeast, confirmation, counter-screen for tim10-1 synthetic lethality project, single concentration, luminescence, S. cerevisiae (AID 463215);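 also: isogenic wild-type TIM10 control yeast grown in succinate dextrose medium; this counterscreen used the strain with wild-type TIM10; 0% = yeast with DMSO and 100% = medium wells lacking yeast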
Conditions: S. cerevisiae tim10 strain growth, BacTiter-Glo luminescence, 24 h; at 10 µM; hits give high values
With `COc1ccc2c(c1)cc1n2CCN=C1NN` the inhibition was 51.4% (active). With `COc1ccc(-c2oc3ncn(Cc4ccco4)c(=N)c3c2-c2ccc(OC)cc2)cc1` the inhibition was 38.8% (active). For `COc1ccc(-c2cc(-c3ccc(N)cc3)nc(N)c2C#N)cc1OC`, the inhibition was 33.8% (active). For `CCNC(=S)N(CCc1c(C)[nH]c2ccc(C)cc12)Cc1ccco1`, the inhibition was 20.2% (inactive). With `O=C(Oc1c(-c2ccco2)oc2ccccc2c1=O)c1cccnc1` the inhibition was 48% (active). With `O=C(Oc1ccc(F)cc1)N1CCOCC1` the inhibition was -0.9% (inactive). In the case of `CC(C)N(Cc1ccccc1)C(=S)Nc1ccc(OC(F)F)cc1`, the inhibition is reported as -14% (inactive). With `Fc1cccc(Cl)c1CSc1ccc(-c2ccco2)nn1` the inhibition was 35.9% (active). With `O=C1C=CC(=O)N1c1ccc(N2CCCCC2)cc1` the inhibition was 85.4% (active). With `COc1cc(/C=N/NC(=O)c2ccccc2)ccc1OS(=O)(=O)c1ccccc1` the inhibition was 17.2% (inactive). With `CCC(C)(C)n1nnnc1CN1CCN(c2nc3ccc(C)cc3cc2C#N)CC1` the inhibition was 24.8% (inactive). For `Cc1cc(C)cc(NC(=S)NCCc2c[nH]c3ccccc23)c1`, the inhibition was -10.2% (inactive). In the case of `O=C1c2ccccc2C(=O)N1CC1c2ccccc2CCN1S(=O)(=O)c1ccccc1` (centres undefined), the inhibition is reported as 22.5% (inactive). In the case of `CSCCC(NS(=O)(=O)/C=C/c1ccccc1)C(=O)N1CCC(C)CC1` (centres undefined), the inhibition is reported as 2.25% (inactive). In the case of `COc1ccc2c(CN3CCN(S(=O)(=O)c4cccs4)CC3)cc(=O)oc2c1`, the inhibition is reported as -35.7% (inactive). With `N#CC1(C#N)C(C(=O)C23CC4CC(CC(C4)C2)C3)C12CCOCC2` (centres undefined) the inhibition was 26.6% (inactive). For `Cc1cc(N=Nc2ccc3ccccc3c2)ccc1O`, the inhibition was 88.4% (active). With `COc1cccc(CNc2nc(C(F)(F)F)nc3ccccc23)c1` the inhibition was 27.1% (inactive). In the case of `COc1ccc(OC)c2sc(NC(=O)C3COc4ccccc4O3)nc12` (centres undefined), the inhibition is reported as 34.8% (active). With `O=C(CC(O)(C(F)(F)F)C(F)(F)F)Nc1ccc(Cl)c(Cl)c1` the inhibition was 92.4% (active). For `COc1ccc(/C(N)=N/OC(=O)CCCc2ccccc2)cc1`, the inhibition was 39.8% (active). For `FC(F)(F)c1cnc(Oc2ccccc2-c2nnc(-c3ccc(Cl)cc3)o2)c(Cl)c1`, the inhibition was 5.25% (inactive). With `O=[N+]([O-])c1ccccc1S(=O)(=O)Nc1cccc2cccnc12` the inhibition was 19.5% (inactive). For `CNC(=S)N/N=C/c1cn(Cc2ccc(C)cc2)c2ccccc12`, the inhibition was 53.4% (active). With `CC(=O)Cc1nsc(NC(=O)c2ccc(Cl)cc2Cl)n1` the inhibition was 17.2% (inactive). In the case of `C/C(=N/NC(=S)Nc1ccccc1)c1ccc2c(c1)OCO2`, the inhibition is reported as 38.8% (active). In the case of `CC(NC(=S)Nc1ccccc1)C1COc2ccccc2O1` (centres undefined), the inhibition is reported as 40.3% (active). With `CN1CCN(c2ccccc2NC(=O)COc2ccc(C3CCCCC3)cc2)CC1` the inhibition was 30.4% (active). With `C[C@@H](NC(=O)OC(C)(C)C)c1nnc(S(=O)(=O)Cc2ccccc2)o1` the inhibition was 43.6% (active). In the case of `O=C(/C=C/c1cccs1)c1cc(Cl)ccc1OC(=O)N1CCOCC1`, the inhibition is reported as 40.2% (active). For `CC(C)CC(=O)NC(=S)Nc1ccc(F)cc1F`, the inhibition was 15.1% (inactive). In the case of `Oc1ccccc1-c1cc(-c2ccc(Cl)cc2)n[nH]1`, the inhibition is reported as 55.5% (active). With `COc1cc(Br)cc(/C=N/c2ncn[nH]2)c1O` the inhibition was 35% (active). With `Nc1cccc(-c2cc(-c3ccccc3)nc(-c3cccc(N)c3)n2)c1` the inhibition was 36.6% (active).
